± gives the standard deviation.
system: MILI (PIWIL2) piRISC loaded with L1MC piRNA (26 nt); test: pre-steady-state target cleavage rate (min^-1); guide: L1MC piRNA 5'p-UAACUAAAUACUAUGCAAGCUGUAGG; MIWI and MILI are mouse PIWI proteins and EfPiwi is from a freshwater sponge; tags in brackets are library labels; higher = faster piRNA-guided slicing of the target; settings: auxiliary factor: 500 nM mouse GTSF1
Summary of the method: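 Active affinity-purified piRISC carrying one synthetic guide (1 nM) was mixed with a transcribed, DNA-blocked target RNA library […] in HEPES–potassium acetate buffer at 33 °C for 0–8 or 0–960 min, with or without 500 nM GTSF1 partner protein. Uncleaved targets were then sequenced and normalised to depth and to weakly complementary targets. Three trials were pooled, and k3 was capped at 0.0001 min^-1. A burst-and-steady-state fit was applied to obtain the pre-steady-state cleavage rate.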
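Further: 1 nM active piRISC with 0.1 nM target library at 33 °C single turnover.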

Row | Sequence | pre-steady-state target cleavage rate
1 | UCCUGGUACAGCAUGCAUAGUAUUUUCAAA | 0.0847 ± 0.026
2 | UCCUGCUACAGCUUGCAUUCUAUUUUCAAA | 0.0184 ± 0.0078
3 | UCCUGGAUGUCGAACGUAUCUAUAAUGUUA | < 0.0001
4 | UCCUCCUACAGCUUGCAAUGUAUUUACAAA | 0.0431 ± 0.011
5 | UCCUGGAUGUCGAUGCAUAGUAUAAAGUUA | 0.0643 ± 0.016
6 | UCCUCCUACAGCUUCCAUAGUAAUUAGUUA | 0.0149 ± 0.0069
7 | UCCUGGAUGUCGAAGCAUAGUAUUUAGUAA | 0.0199 ± 0.0047
8 | UCCUGGAACACGAUGCAUAGUAUUUAGAAA | 0.072 ± 0.018
9 | UCCUGGAUGUCCUUGCAUAGUAUAUAGAUA | 0.0132 ± 0.0063
10 | UCCUGGAUGUGCAUGCAUAGUAUUUAGAUA | 0.146 ± 0.032
11 | UCCUGGAUCAGCAACCAUAGUAUUUAGUUA | 0.116 ± 0.013
12 | UCCUGGUACAGCUUGCAUAGAAUAUAGUUA | 0.102 ± 0.028
13 | UCCUGGAUGUCCUUGCAAAGUAUUUACUUA | 0.0234 ± 0.0076
14 | UCCUGCAACAGCUUGCAUAGUAUUUACUUA | 0.122 ± 0.012
15 | UCCUGGAUGUCCUUGGAUAGUAUUUACUUA | 0.014 ± 0.005
16 | UCCUGGUACAGCUUGCUAAGUAUUUAGAAA | 0.0132 ± 0.0056
17 | UCCUGGAUGUCGAAGCAUAGUAUAUUGUUA | 0.00971 ± 0.0047
18 | UCCUGCUACAGGUUGCAUAGUAUUUUCAAA | 0.0101 ± 0.0054

Row | Sequence | pre-steady-state target cleavage rate
19 | UCCUGGAUGUCCUUGCAUAGUUUAUAGUUA | 0.0111 ± 0.006
20 | UCCUGGAUGAGCAACCAUAGUAUUUAGUAA | 0.0492 ± 0.016
21 | UCCUGGAUCAGCUAGCAUAGUAUUUACUUA | 0.134 ± 0.018
22 | UCCUGGUAGUCCUUGCAUAGUAUUUACAAA | 0.00835 ± 0.0045
23 | UCCUCCUUCAGCUUGCAUAGAAUUUAGUUA | 0.0772 ± 0.016
24 | UCCUGGAACAGCUUGCAUAGUAAAAAGAAA | 0.0185 ± 0.0077
25 | UCCUGGAUGUCCUUGCAUAGUAUUAAGAUA | 0.00928 ± 0.0043
26 | UCCUGGUACUCGUUGCAUAGUAUUUAGUAA | 0.0635 ± 0.029
27 | UCCUGGAUCAGCUUGCAUAGUAUAAUGUUA | 0.116 ± 0.013
28 | UCCUGGAACAGCUUGCAUAGUAUAAACAAA | 0.0505 ± 0.015
29 | UCCUGGAUGUCCUUGCAUUCUAUUUAGUUA | 0.00856 ± 0.0043
30 | UCCUCCUACAGCUUGCAAAGUAUUUACAAA | 0.0935 ± 0.021
31 | UCCUGCUACACCUUGCAUAGUAUAUAGUUA | 0.18 ± 0.037
32 | UCCUCCUACAGCUUGCAAUCUAUUUAGUAA | 0.0401 ± 0.0094
33 | UCCUGGUAGAGCUUGCAUAGAAUUUAGUUA | 0.0311 ± 0.0054
34 | UCCUGGAUGUGCUUGCAUAGUAUUAGUUA | 0.0236 ± 0.0068
35 | UCCUGGUACAGCUUGCAUAGUAUUUUCAAA | 0.109 ± 0.027
36 | UCCUGCUACAGCUUGCUAAGUAUUUAGUAA | 0.0923 ± 0.022

same assay, conditions: auxiliary factor: none (no GTSF1)

Row | Sequence | pre-steady-state target cleavage rate
37 | UCCUGGAUGUCGAACGUUUGUAUUUAGUAA | < 0.0001
38 | UCCUGGAUGUCGAACCAUACUAUUUAGUUA | < 0.0001
39 | UCCUGGAUGUCGUUGCAUACAAUUUAGUUA | 0.00319 ± 0.0024
40 | UCCUGGAUGUCGAACCAUAGUAUGUUAGUUA | < 0.0001
